Most compounds without a hit are left out; they make up all but 2.1% or so of the library.
Avidin fluor: green autofluorescence of compounds with avidin beads – biophysical, 488/530 nm, flow cytometry, artefact control, profiling panel. actives 0.38% (n = 220,000). compound fluorescence 488/530 nm; hits give high values. fluorescence (KMESF) at 10 µM; in the data active means fluorescence above about 47
GSH fluor: compound fluorescence on glutathione beads, profiling panel, artefact control, biophysical, 488/530 nm, flow cytometry | GSH beads flow cytometry, compound fluorescence 488/530 nm; hits give high values | fluorescence (KMESF) at 10 µM | actives 0.25% (n = 190,000) | AID 1776, 2009; in the data active means fluorescence above about 89;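 further: glutathione beads carrying GST-tagged Bcl family fusion proteins plus one bare bead set; values are compound well signal with DMSO vehicle wells as background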
Efa HMGR inh: inhibitors of E. faecalis class II HMGR, primary screen, biochemical, Enterococcus faecalis. HMG-CoA reductase (Enterococcus faecalis, mvaE). purified E. faecalis HMGR, NADPH absorbance 340 nm kinetic. inhibition, % at 10 µM. actives 0.41% (n = 190,000);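 active means inhibition above a set limit, the median over all tested compounds plus 3 SD, cut at about 9.5% in these data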;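 further: enzyme runs in reverse so mevalonate oxidation gives rising NADPH absorbance; 0% = complete reaction with DMSO and 100% = background rate lacking mevalonate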
PGE2 EP2 inh: human EP2 receptor antagonists, primary screen, TR-FRET cAMP, C6 glioma cells | Prostaglandin E2 receptor EP2 subtype (Homo sapiens), P43116 | C6 glioma cells expressing human EP2; cells stimulated with saturating PGE2 | inhibition, % at 25 µM | actives 0.52% (n = 260,000) | AID 1422, 2008;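 active means percent inhibition above 40 after rounding to a whole number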;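 further: rat C6 glioma host cells with rolipram phosphodiesterase inhibitor present; the protocol text gives 20 µM as final concentration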
Target sequence (P43116 whole entry, looked up): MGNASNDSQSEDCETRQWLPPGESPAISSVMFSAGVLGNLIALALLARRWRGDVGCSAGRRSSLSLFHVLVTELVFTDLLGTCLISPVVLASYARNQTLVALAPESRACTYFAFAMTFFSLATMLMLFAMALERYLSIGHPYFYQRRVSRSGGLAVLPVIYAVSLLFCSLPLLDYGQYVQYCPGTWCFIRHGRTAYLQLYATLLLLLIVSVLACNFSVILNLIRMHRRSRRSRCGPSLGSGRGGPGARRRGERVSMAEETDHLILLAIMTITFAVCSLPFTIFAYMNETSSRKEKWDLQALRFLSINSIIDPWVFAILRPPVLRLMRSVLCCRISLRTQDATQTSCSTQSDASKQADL
EP2 modulator: EP2 receptor modulators, cAMP readout, primary screen, cell-based, HTRF cAMP, PGE2 stimulation; EP2-expressing cells, cAMP HTRF FRET, PGE2 co-stimulation; actives 0.83% (n = 260,000); induction, % at 25 µM;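 active means compounds whose cAMP rise, as percent of the full-agonist control response, exceeds 60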;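 further: rat C6 glioma line stably carrying human EP2 under a CMV promoter; the protocol text gives 20 µM as final concentration; 100% = response of wells given 1 µM PGE2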
An asterisk follows results filed as active; nt = no result given; ! = not confirmed by another sample.

SMILES	Avidin fluor	GSH fluor	Efa HMGR inh	PGE2 EP2 inh	EP2 modulator
O=C(CCN1CCCCCC1)c1ccccc1	5	29	3.4	52.3*	-6.9
CC(=O)c1nn(-c2ccc(Br)cc2)cc1C(=O)c1ccccc1	3	6	3.0	1.4	26.0
CC(=O)NNc1ncnc2c1cnn2-c1ccc(C)c(Cl)c1	21	11	11.5*	5.3	-18.3
COc1ccc(/C=C/C(=O)NCCN2CCOCC2)cc1OC	24	26	1.2	4.5	2.8
COc1cc(/C=C2/C(=O)c3cccc([N+](=O)[O-])c3C2=O)c(Br)cc1O	10	8	3.6	49.2*	-96.2
CCOc1cccc(/C(O)=C2/C(=O)C(=O)N(Cc3cccnc3)C2c2ccncc2)c1 (stereo unspecified)	nt	nt	nt	5.5	4.5
CCOC(=O)C(C)On1c(-c2ccccc2)nc2ccc([N+](=O)[O-])cc21 (stereo unspecified)	36	47	-0.8	14.4	62.1*
C[C@]12CC[C@@H]3c4ccc(O)cc4CC[C@H]3[C@@H]1C[C@@H](O)[C@@H]2O	10	22	0.1	17.2	-30.3
COc1cc(C(=O)Nc2nc(-c3cccs3)cs2)cc(OC)c1OC	9	18	0.4	87.5*	-29.5
CCCCN(CCCC)c1nc(-c2ccncc2)nc2ccccc12	4	nt	nt	7.8	68.3*
CS(=O)(=O)N1CCN(c2ccc(NC(=O)c3ccc(Cl)cc3)cc2)CC1	nt	nt	nt	9.7	-15.8
O=C(CCCCl)Nc1ncc(Cc2ccc(F)cc2)s1	nt	nt	nt	13.1	-31.8
Cc1cc(C)n(C(=O)CCCCCCCCC(=O)n2nc(C)cc2C)n1	9	32	-4.8	0.8	60.8*
Cc1ccc(C(=O)N2CCCc3ccccc32)c(F)c1F	nt	nt	nt	4.1	61.5*
Cc1ccnc2nc(C(=O)N3CCN(c4ccc(F)cc4)CC3)nn12	5	249*	0.1	8.5	-5.0
Cc1ccc(NC(=O)C2CCN(S(=O)(=O)c3cccs3)CC2)cc1	20	8	-0.9	8.6	-33.6
CC(C)=CCc1c(O)cc2c(=O)c3ccc(O)cc3oc2c1O	nt	nt	nt	21.4	nt
CCC(=O)Nc1ccc(NC(=O)c2cccc(Cl)c2)nc1	nt	nt	nt	20.4	-33.8
CCOC(=O)CSc1ccc(C(=O)Nc2ccc(Cl)cc2)cn1	19	15	-0.6	41.0*	-46.9
O=C1C(=O)c2ccccc2C(O)=C1C(CCc1ccccc1)C1=C(O)c2ccccc2C(=O)C1=O	nt	nt	nt	42.1*	26.9
COc1cc(/C=N/NC(=O)c2ccc(-c3ccccc3)cc2)cc(OC)c1OC	3	13	12.5*	12.2	-7.5
CCOc1ccc(-c2nn[nH]n2)cc1OCC	7	24	-1.3	14.7	4.0
O=C(CCNC(=O)c1ccccc1NC(=O)c1ccco1)Nc1cccc2ccccc12	nt	nt	nt	23.6	-127.6
Cc1ccc(CN(C)CC(=O)Nc2ccc3c(c2)CCC3)cc1	9	14	13.8*	6.2	-47.9
CC(C)CC(=O)Nc1cccc(C(C)O)c1 (stereo unspecified)	173*	9	-1.5	5.6	-0.3
SMILES	Avidin fluor	GSH fluor	Efa HMGR inh	PGE2 EP2 inh	EP2 modulator
N#C/C(=C\c1ccc([N+](=O)[O-])o1)c1nc2ccccc2[nH]1	17	11	-12.4	69.0*	-11.0
CCO[P@]1(=O)OC[C@@H]2O[C@H](n3cnc4c(N)ncnc43)[C@H](O)[C@H]2O1	nt	nt	nt	4.1	100.7*
CN1C[C@H](c2ccccc2)C(O)([C@]2(c3ccccc3)CN(C)C[C@H](c3ccccc3)C2=O)[C@H](c2ccccc2)C1 (stereo partly specified)	nt	nt	nt	39.7*	21.0
CCC(=O)c1cn(CC(=O)Nc2ccccc2C(F)(F)F)c2ccccc12	nt	nt	nt	6.5	-0.4
CCC(C)(C)n1nnnc1CN(Cc1ccc2c(c1)OCO2)Cc1cc2ccc(C)cc2[nH]c1=O	nt	nt	nt	6.1	24.9
Cc1ccc(OCC(=O)N2CCCc3ccccc32)cc1	7	140*	-6.0	12.0	-12.5
Cc1cc(C)n(-c2nc(NCC(C)O)c3c4c(sc3n2)CCCC4)n1 (stereo unspecified)	47*	24	-1.2	6.6	-32.6
O=C(COc1ccc(Cl)cc1Cl)NNC(=S)Nc1ccc(F)cc1	32	27	-3.6	10.1	-1.1
N#C/C(=C\Nc1ccccc1O)c1nc2ccccc2o1	11	14	-6.4	54.2*	-105.3
Cc1cccc(N(CC(=O)N/N=C/c2cc([N+](=O)[O-])ccc2Cl)S(C)(=O)=O)c1C	49*	8	-4.4	11.4	20.0
COc1cc(NC(=O)CSc2nnc(-c3ccc(F)cc3)o2)cc(OC)c1	nt	nt	nt	11.9	-12.7
Oc1c(C=C2N=c3ccccc3=N2)sc(=S)n1-c1ccccc1	2	8	-3.9	2.8	-8.7
C=Cn1ncc(CN(CCCN(C)C)Cc2ccco2)c1C	nt	nt	nt	7.7	-7.8
O=C(O)/C=C/c1cccc(NC(=O)c2ccccc2)c1	8	nt	nt	7.3	92.5*
CC(=O)c1ccc(NC(=O)Nc2ccc3c(c2)N(C)C(=O)CS3)cc1	10	23	-4.1	79.0*	-25.8
COC(=O)c1c(NC(=O)c2cccs2)sc(C(=O)Nc2ccc(C)cc2C)c1C	nt	nt	nt	12.1	16.3
Clc1cccc(-c2cc3nc4c(c(N5CCN(c6cnccn6)CC5)n3n2)CCCC4)c1	3	104*	-3.3	14.2	14.8
COc1ccc(S(=O)(=O)NCc2ccc(C)cc2)cc1	7	263*	-3.4	6.6	13.4
O=C(c1cccs1)N(CC1CCCO1)c1nc(-c2ccccc2)cs1 (stereo unspecified)	19	6	-9.8	4.4	58.2
CCn1c(N2CCC(C(=O)NC3CCCC3)CC2)nc2ccccc21	nt	nt	nt	nt	62.8*
COc1ccc(C=O)cc1COc1c(F)c(F)cc(F)c1F	21	36	-2.0	14.5	31.3
COc1ccc(C(=O)CSc2ncnc3sc4c(c23)CCCC4)cc1OC	nt	nt	nt	9.9	10.6
Cn1c(N)c(C(=O)CSc2nc3ccccc3c(=O)n2Cc2ccccc2)c(=O)n(C)c1=O	49*	nt	nt	15.3	-8.3
C[C@@H]1c2ccccc2Cn2cc3c(c21)C(=O)c1cccc(OP(=O)(O)OCc2ccccc2)c1C3=O	nt	nt	nt	41.6*	25.4
CC(C)n1c(N2CCN(C)CC2)nc2c1c(=O)n(C)c(=O)n2C	nt	nt	nt	8.4	-22.6
COc1ccc(NC(=O)c2sc3nc4cc(OC)c(OC)cc4cc3c2N)c(OC)c1	nt	nt	nt	16.2	-38.3
Cc1[nH]c2ccccc2c1C(c1ccncc1)N1CCN(c2ccccn2)CC1 (stereo unspecified)	9	15	-10.8	9.2	-14.2
COc1ccc([N+](=O)[O-])cc1NC(=O)Cc1ccccc1Cl	12	4	-1.7	1.2	3.4
COCCCN1C(=O)C(O)=C(C(C)=O)C1c1cccnc1 (stereo unspecified)	nt	nt	nt	5.0	-4.2

Screening data (PubChem)
